Inconclusive results are not listed. Activity calls are given as the source filed them. The call rests on the fitted dose curve; in most records, active means well fitted cell-killing curve with a large enough effect; inconclusive means small, poorly fitted or top-dose-only effect, or effect the other way; inactive means no such curve, though single readings can be large or run the other way.
Potency means the concentration at half of the fitted maximal effect.

The nature of the assay: Quantitative High-Throughput drug screen in 47 multiple myeloma cell lines against the NCATS MIPE library collection: INA6_PLB cell viability assay (AID 1918965; further: nearly all actives have a fitted effect of over 55% in size). The note with it: INA6 myeloma viability, CellTiter-Glo ATP luminescence, 48 h; series mostly up to 45.8 µM; viability (% of control): at the top concentration. An outline of the steps:
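CellTiter-Glo ATP luminescence gave viability after 48 h compound treatment at 37C of 500 multiple myeloma cells per well. Normalisation used DMSO-only wells as 100% and media-only wells as 0% viability; primary qHTS of approved and investigational drugs.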
As to `COc1ccc2c3n(c(=NC(=O)c4cccnc4)nc2c1OC)CCN3`, the Potency was 23.5 µM (active).
Still for that read-out and setting: under `Cc1ccc(NC(=O)c2cccc(C(C)(C)C#N)c2)cc1Nc1ccc2ncn(C)c(=O)c2c1` stands 14.8 µM (active); under `Cc1cc([C@@H](C)Nc2ccccc2C(=O)O)c2nc(N3CCOCC3)cc(=O)n2c1`, 13.6 µM (active).
On the same count and under the same terms, the result for `NC(N)=NC(=O)c1nc(Cl)c(N)nc1N` reads 5.26 µM (active).
In the case of `CC[C@@H](C)[C@H](NC(=O)[C@H](CC1CCCCC1)NC(=O)c1ccno1)C(=O)N1CCC2(CCc3ccccc32)CC1`, the “viability (% of control)” value is 67.6% (inactive).
Same read-out and setting: under `CC(C)(C)NCC(O)c1ccc(O)c(CO)c1` (stereo unspecified) stands 126% (inactive).
With `CCOc1ccc(Cc2cc([C@@H]3O[C@H](CO)[C@@H](O)[C@H](O)[C@@H]3O)ccc2Cl)cc1`, the “viability (% of control)” value was 132% (inactive).
For the molecule `Cc1c(CN2CCN(C(=O)C(C)C)CC2)sc2c(N3CCOCC3)nc(-c3cnc(N)nc3)nc12`, the Potency was 0.235 µM (active).
For the molecule `Cc1c(CCOc2ccc(C(=O)O)cc2)c2cc(Cl)ccc2n1C(c1ccccc1)c1ccccc1`, the “viability (% of control)” value was 135% (inactive).
Take `COc1ccc(COc2cc3oc(=O)c4cc(C(C)O)ccc4c3cc2OC)cc1` (stereo unspecified): the Potency was 18.7 µM (active).
Same read-out and setting: the result for `Cc1ccc(N(CC2=NCCN2)c2cccc(O)c2)cc1` reads 13.2 µM (active).
`CC(C[N+](C)(C)C)OC(N)=O` (stereo unspecified): the “viability (% of control)” value is 104% (inactive).
Consider `CS(=O)(=O)c1cccc(CNc2nc(Nc3ccc4c(c3)CCC(=O)N4)ncc2C(F)(F)F)c1`, for which the Potency was 11.8 µM (active).
The same measure, in the same setting: the result for `CC(C)(N)C(=O)N[C@H](COCc1ccccc1)C(=O)N1CCC2(CC1)CN(S(C)(=O)=O)c1ccccc12` reads 10.5 µM (active).
Turning to `N[C@@H]1CONC1=O`, the “viability (% of control)” value was 133% (inactive).
For `N#CC[C@H](C1CCCC1)n1cc(-c2ncnc3[nH]ccc23)cn1`, the Potency was 0.372 µM (active).
Consider `COc1ccccc1-c1cccc(-c2c(O)c3cc(C#N)c(Cl)cc3[nH]c2=O)c1`, for which the “viability (% of control)” value was 122% [at 92.2 µM] (inactive).
On the same count and under the same terms, under `CCC(C)N(C)C(=O)c1cc2ccccc2c(-c2ccccc2Cl)n1` (stereo unspecified) stands 170% (inactive).
Consider `O=C(c1cc(Cc2n[nH]c(=O)c3ccccc23)ccc1F)N1CCN(C(=O)C2CC2)CC1`, for which the Potency was 16.6 µM (active).
On to `Nc1nc2ccc(OC(F)(F)F)cc2s1`, for which the “viability (% of control)” value was 139% (inactive).
Regarding `COc1cccc2cc(-c3nc(C4CCC(C(=O)O)CC4)n4ncnc(N)c34)[nH]c12` (stereo unspecified), the Potency is 1.48 µM (active).

Source of the values: PubChem BioAssay (NCATS).
